Test results as given in paper PMC4336329 (PLoS ONE, 2015).
About 2,200 (0.71%) of roughly 310,000 compounds showed an effect of 50% or more. The effect is printed as a negative number. Only a selection was taken, and strong results are over-represented in it overall.

Molecular target: human ether-à-go-go-related gene (hERG) potassium channel (human, UniProt Q12809)
Experiment: primary screen, population patch clamp on CHO cells stably expressing hERG; higher = less effect of the substance

Chain of human ether-à-go-go-related gene (hERG) potassium channel (Q12809 whole entry, looked up): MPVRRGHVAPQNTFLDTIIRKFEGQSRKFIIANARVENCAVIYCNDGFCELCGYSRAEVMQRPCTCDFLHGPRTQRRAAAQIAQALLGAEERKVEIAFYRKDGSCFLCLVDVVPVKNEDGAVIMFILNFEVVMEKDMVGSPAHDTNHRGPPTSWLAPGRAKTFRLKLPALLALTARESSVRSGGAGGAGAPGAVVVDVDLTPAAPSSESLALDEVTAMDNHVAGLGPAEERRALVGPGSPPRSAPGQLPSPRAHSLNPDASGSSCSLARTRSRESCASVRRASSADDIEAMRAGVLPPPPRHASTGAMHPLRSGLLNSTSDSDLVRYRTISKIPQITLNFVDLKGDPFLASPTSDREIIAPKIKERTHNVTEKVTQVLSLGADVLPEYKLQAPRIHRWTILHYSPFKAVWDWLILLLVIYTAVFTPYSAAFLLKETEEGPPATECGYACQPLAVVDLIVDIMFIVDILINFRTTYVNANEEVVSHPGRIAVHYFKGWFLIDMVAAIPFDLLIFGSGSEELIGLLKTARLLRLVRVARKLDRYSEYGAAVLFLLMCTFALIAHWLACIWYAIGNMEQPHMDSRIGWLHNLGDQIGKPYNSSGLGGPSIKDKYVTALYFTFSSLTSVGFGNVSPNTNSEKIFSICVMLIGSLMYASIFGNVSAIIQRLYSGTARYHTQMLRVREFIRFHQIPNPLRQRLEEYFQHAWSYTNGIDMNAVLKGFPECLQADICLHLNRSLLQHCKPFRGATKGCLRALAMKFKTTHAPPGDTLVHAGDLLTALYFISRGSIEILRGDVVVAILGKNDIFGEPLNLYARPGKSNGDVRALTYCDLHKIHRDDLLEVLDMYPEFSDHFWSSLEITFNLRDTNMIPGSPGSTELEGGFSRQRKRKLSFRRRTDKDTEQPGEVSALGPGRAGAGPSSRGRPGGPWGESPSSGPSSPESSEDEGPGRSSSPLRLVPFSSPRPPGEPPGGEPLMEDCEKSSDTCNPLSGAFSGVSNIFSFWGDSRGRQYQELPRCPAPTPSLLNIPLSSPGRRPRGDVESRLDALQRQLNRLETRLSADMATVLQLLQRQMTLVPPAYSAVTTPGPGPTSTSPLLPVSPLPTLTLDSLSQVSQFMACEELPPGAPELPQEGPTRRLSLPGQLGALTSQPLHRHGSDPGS

Structure (SMILES)	hERG current change (%, negative = inhibition) at 1uM [%]
CCN(CC(=O)NCc1ccc(Cl)cc1)C(=O)c1ccc2cc(OC)ccc2c1	7.72
O=C(c1cc(-c2ccncc2)nc2ccc(Br)cc12)N1CCN(c2ccccn2)CC1	-9.18
COc1ccc(C(=O)NCCc2ccccc2F)cc1OC1CCN(C(C)=O)CC1	12.5
CC1CCN(CCCn2c(SCC(=O)Nc3ccccc3Cl)nc3ccccc3c2=O)CC1	-34.1
Cc1cccnc1-n1c(C)nc2ccccc2c1=O	7.55
N#Cc1cc2[nH]c3ccccc3c2[n+](-c2ccc([N+](=O)[O-])cc2)c1N.[Cl-]	-28.7
CCCCCC(O)(CCN1CCCCC1)c1ccc(OCC)cc1.Cl (centres unmarked)	-82
COc1ccc(C(=O)Nc2ccc(NC(C)=O)cc2)cc1S(=O)(=O)N1CCCC1	16.9
O=c1c(C=NCCN2CCNCC2)c(-c2ccccc2)[nH]n1-c1ccc([N+](=O)[O-])cc1	-31
CCOc1ccc(NC(=O)CC2C(=O)N(c3cccc(OC)c3)C(=O)N2CCOC)cc1 (centres unmarked)	3.67
CC(=O)c1ccccc1OCC(O)CN1CCN(CCN2C(=O)c3cccc4cccc(c34)C2=O)CC1 (centres unmarked)	-73.5
COc1ccc(S(=O)(=O)N2CCOCC2)cc1NC(=O)CCc1cc(OC)c(OC)c(OC)c1	2.32
NC(=O)COC(=O)c1ccc2c(c1)C(=O)N(Cc1ccco1)C2=O	9.91
COCCN(CC1CCCN(C2Cc3ccccc3C2)C1)C(=O)CCC(N)=O (centres unmarked)	-70.8
CCOc1ccc(CN2CCC(n3nccc3NC(=O)c3ccccc3OC)CC2)cc1	-89.4
O=C(/C=C/c1cccnc1)c1cc(F)ccc1O	8.59
C=CCNC(=O)CSc1nnc(C(CC)N(C)C)n1C1CCCCC1 (centres unmarked)	8.12
Cc1ccc(CN2CCN(Cc3ccccc3)C(CCO)C2)s1 (centres unmarked)	-26.7
Cc1cc(N/N=C/c2ccco2)c2ccccc2n1	10.7
O=C(O)CCC(=O)NCc1cn(-c2ccccc2)nc1-c1cccc(Br)c1	9.76
CC(C)Cc1cc(CN2CCC(CO)(Cc3cccc(C(F)(F)F)c3)CC2)[nH]n1	-66
CS(=O)(=O)O.c1ccc(-c2ccc3c(c2)c2c4n3CCN=C4CCC2)cc1	2.12
Cc1cc(C)cc(C(=O)N(CCc2ccccc2)C2CC3CCC(C2)N3C)c1.Cl (centres unmarked)	-18
CC(C)C[C@H](NC(=O)c1nc[nH]c1C(=O)N[C@@H](CC(C)C)C(=O)OCc1ccccc1)C(=O)OCc1ccccc1	9.56
Cc1cccc[n+]1CCCCCCCCCC[n+]1ccccc1C.[Br-]	20.8
O=C(Cn1nnc2ccccc21)N1CCCCC1	2.74
Cc1ccc(NC(=S)N2CCN(c3ccccn3)CC2)c(C)c1	12.7

Structure (SMILES)	hERG current change (%, negative = inhibition) at 1uM [%]
CCCCCOc1ccc(CSC(=N)N)cc1[N+](=O)[O-].Cl	-3.45
COc1ccc(NC(=O)Cn2nnc(-c3ccccc3F)n2)cc1	8.09
O=C(O)C1CC(=O)N(Cc2ccc3c(c2)OCO3)C1 (centres unmarked)	6.73
CN(C)CCNC(C(=O)Nc1cccc(C(F)(F)F)c1)c1ccccc1.O=C(O)C(=O)O (centres unmarked)	-14.6
O=C(NCCCN1CCN(CCCNC(=O)c2cccc(Cl)c2)CC1)c1cccc(Cl)c1	-74.5
Cl.OC(COCc1ccc(Cl)cc1)CN1CCCCC1 (centres unmarked)	0.152
CCN(CC)CCOC(=O)CCc1cccc2ccccc12.O=C(O)C(=O)O	-3.77
CCOC(=O)c1cnc(-n2nc(C)cc2C)nc1Nc1ccc(O)cc1	14.2
CCN(CC)CCCN(C(=O)c1cccs1)c1nc(-c2ccc(OC)cc2)cs1	-71.8
CCOCCCN(C)C1CCN(C(=O)c2oc3ccccc3c2NC(=O)COc2cccc(C)c2)CC1	-62.4
O=C(CN1CCN(Cc2ccccc2F)CC1)Nc1ccccc1Cl	8.26
CC(C)[C@@H](C(=O)NC1CCN(Cc2ccccc2)CC1)N1C(=O)N2CCc3c([nH]c4ccccc34)[C@@]2(C)C1=O	-4.75
Cc1c(NC(=O)c2cc(-n3cnnc3)ccc2Cl)cccc1-c1nc2ccccc2s1	-9.7
COc1ccc(OC)c(NC(=O)COC(=O)C2CCN(C(=O)c3ccc(Cl)cc3)CC2)c1	-49.1
Cc1cccc(NS(=O)(=O)c2ccc(C(=O)NCC(C)(C)N3CCOCC3)cc2)c1C	-6.55
O=C(CCCSc1nc2ccccc2[nH]1)N1CCN(c2ccccc2)CC1	-32.8
CCCc1cc(C(=O)N2CCCC(N3CCN(c4ccc(F)cc4)CC3)C2)no1 (centres unmarked)	-74.1
Cc1ccc(N(CC(O)CN2CCCC2)S(=O)(=O)c2ccccc2)cc1 (centres unmarked)	-47.4
CC1(C)C([N+](=O)[O-])C(c2ccc(O)cc2)NC(c2ccc(O)cc2)C1[N+](=O)[O-] (centres unmarked)	10.3
CCCOc1ccc(OCCN2CCCC(C)C2)cc1.O=C(O)C(=O)O (centres unmarked)	0.638
COc1ccc([N+](=O)[O-])cc1NS(=O)(=O)c1ccc(Cl)c(C(=O)Nc2sc3c(c2C#N)CCCCC3)c1	17.4
CSc1ccc(CN2CCC(Oc3ccc(C(=O)N4CCCC4)cc3)CC2)cc1	-56.4
Cc1cccc(NC(=O)CN2CCOCC2)c1C	12.2
COc1ccc(C[C@H]2CN3C(=NC[C@@H]3C(C)C)N2CCNC(=O)CCC2CCCCC2)cc1	-86
O=[N+]([O-])c1ccccc1/C=C/C=N/N1CCCCC1	13
N#Cc1nc(COc2cccc(Cl)c2)oc1NCc1ccco1	-1.39
COc1cc2[nH]c(=O)n(CCC(=O)NCCCN3CCN(c4ccccc4F)CC3)c(=O)c2cc1OC	0.776

Structure (SMILES)	hERG current change (%, negative = inhibition) at 1uM [%]
COc1cc(S(=O)(=O)N2CCOCC2)ccc1NC(=O)c1cc2c(s1)CCC2	3.78
O=C(Nc1ccc2c(c1)OCCO2)C1CCN(C(=O)c2ccc(F)cc2)CC1	5.7
C=CCSc1nnc(Cn2c(=O)sc3ccccc32)n1C	-6.54
O=C(CN1CCCCCC1)NCc1ccccc1	11.8
CC1CCN(CCCn2c(SCC(=O)NC3CCCC3)nc3ccccc3c2=O)CC1	-64.8
Cc1ccc(S(=O)(=O)N2CCN(CC(=O)N/N=C\c3ccncc3)CC2)cc1	-26.2
CCc1cc(CNC(=O)c2ccc(OC3CCN(CCc4ccccc4)CC3)cc2)on1	-54.4
CC1CC(=O)Nc2ccccc2N1C(=O)Nc1ccc(F)cc1 (centres unmarked)	9.77
c1ccc(-c2cnnc(-c3ccccn3)n2)cc1	4.98
COc1ccc(NC(=O)CCN2CCN(C/C=C/c3ccccc3)CC2)cc1	-37.8
CCN(C(=O)CSc1nc(N)cc(N)n1)C1CCS(=O)(=O)C1 (centres unmarked)	7.31
CCOC(=O)c1ccc(NC(=S)N(CCCN2CCCCC2)Cc2ccco2)cc1	-71.3
COc1ccc(CNC(=O)CN2CCC(C(=O)c3ccc(OC)cc3)CC2)cc1	-15.3
c1ccc2c(N3CCCCC3)nc(N3CCCCC3)nc2c1	-3.29
N=c1c(C(=O)NCC2CCCO2)cc2c(=O)n3ccccc3nc2n1Cc1ccc(Cl)cc1 (centres unmarked)	-81.9
CC(=O)Nc1ccc2c(c1)nc(CCN1CCC(C)CC1)n2C	12.4
O=C(CCc1ccccc1)Nc1ccnn1C1CCN(C/C=C/c2ccccc2)CC1	-24.2
Cc1cc(NC(=O)NCc2ccccc2)c(=O)n(Cc2ccccc2F)c1	7.05
CCOC(=O)C1CCCN(Cc2nc(N)nc(Nc3ccccc3)n2)C1 (centres unmarked)	-18.6
COc1cc(CNC23CC4CC(CC(C4)C2)C3)ccc1OCc1ccccc1.Cl	1.77
CCOC(=O)C1CCCN(CCC(=O)Nc2c(C(=O)OC)[nH]c3cc(OC)ccc23)C1 (centres unmarked)	-38
Cc1ccc(CN2CCN(Cc3cccn3-c3nccs3)CC2CCO)cc1 (centres unmarked)	-79.7
O=C(NNC(=S)Nc1ccc(F)cc1)c1ccccc1OC(F)F	6.53
COc1ccccc1-n1c([S-])c(C(=O)Nc2ccccc2C(F)(F)F)[n+]2ccc(C(=O)NCCO)cc12	12.9
O=C(NCCO)/C(=C\c1ccc(Br)cc1)NC(=O)c1cccs1	6.96
Cc1nn(CC(=O)Nc2c(C)n(C)n(-c3ccccc3)c2=O)c(C)c1[N+](=O)[O-]	8.99
